ALDH1A1 block – qHTS Assay for Inhibitors of Aldehyde Dehydrogenase 1 (ALDH1A1); AID 1030, 2008; 220,000 tested, 7.3% active; Purified ALDH1A1, NADH fluorescence, propionaldehyde substrate; Aldehyde dehydrogenase 1A1 (Homo sapiens), P00352; Potency, µM (top dose mostly 75.3 µM), inactives show at the highest dose activity, negative = inhibition, hits mostly inhibitors;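 also: plate controls were no enzyme wells and a reference inhibitor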
Target sequence (P00352 whole entry, looked up): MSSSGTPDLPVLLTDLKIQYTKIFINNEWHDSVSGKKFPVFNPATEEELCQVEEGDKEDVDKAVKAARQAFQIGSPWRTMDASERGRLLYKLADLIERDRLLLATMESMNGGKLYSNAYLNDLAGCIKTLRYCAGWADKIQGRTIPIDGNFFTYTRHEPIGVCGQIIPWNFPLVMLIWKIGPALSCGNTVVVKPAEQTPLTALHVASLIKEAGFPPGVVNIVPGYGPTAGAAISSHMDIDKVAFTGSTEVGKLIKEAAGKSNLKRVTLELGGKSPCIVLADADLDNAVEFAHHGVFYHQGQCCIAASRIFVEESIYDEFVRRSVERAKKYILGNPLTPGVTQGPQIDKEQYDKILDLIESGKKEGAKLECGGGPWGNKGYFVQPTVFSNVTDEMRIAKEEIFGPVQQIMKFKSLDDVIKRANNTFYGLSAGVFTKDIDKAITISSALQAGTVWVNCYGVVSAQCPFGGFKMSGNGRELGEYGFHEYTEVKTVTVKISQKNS
IMPase Li cell – qHTS Assay for Identifying the Cell-Membrane Permeable IMPase Inhibitors: Potentiation with Lithium | CHO-M1 cells, IP1 TR-FRET (IP-One), carbachol + lithium | Potency, µM (doses to about 59.4 µM), for the others: top-dose activity, negative = IMPase inhibition, usual class: inhibitors | 210,000 tested, 0.35% active | AID 1457, 2008; active = well fitted curve in the direction sought with a large enough effect; inconclusive = small, poorly fitted or top-dose-only effect, or another doubt; inactive = no such curve, though single readings can be large; an effect the other way counts as inactive or inconclusive;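 also: IP1 builds up when IMPase is blocked and the TR-FRET signal falls; plate controls were basal vehicle for no effect and high inhibitor control for full effect; nearly all actives have a fitted effect of over 50% in size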
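IP1 accumulation measured by competitive TR-FRET in lysed CHO-M1 cells after 30 min compound exposure at 37C, with a small lithium addition to potentiate weak responses. Hill-equation AC50 from ratio and donor-channel data.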
HPGD inh – qHTS Assay for Inhibitors of HPGD (15-Hydroxyprostaglandin Dehydrogenase); purified HPGD, NADH fluorescence kinetic, PGE2 substrate; Potency, µM, without a hit: at the highest dose activity change, negative = inhibition, most hits filed as inhibitors; 150,000 tested, 4.3% active
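20 nM HPGD preincubated 15 min at room temperature with compound in 50 mM Tris-HCl pH 8, 0.01% Tween 20. Started with 1 mM NAD+ and 30 uM prostaglandin E2; NADH fluorescence (360/450 nm) read 5 times over 30-s intervals, last minus first.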
KinaseGlo FLuc – Counterscreen for Luciferase (Kinase-Glo TM) Inhibition; Kinase-Glo luciferase, ATP luminescence, 8 min; Luciferin 4-monooxygenase (Photuris pensylvanica), Q27757; Potency, µM (top dose mostly 38.3 µM), for the others: at the top dose activity change, negative = inhibition, actives largely listed as inhibitors; 200,000 tested, 0.28% active; active = well fitted curve in the direction sought with a large enough effect; inconclusive = small, poorly fitted or top-dose-only effect, or another doubt; inactive = no such curve, though single readings can be large; an effect the other way counts as inactive or inconclusive; also: nearly all actives have a fitted effect of over 60% in size
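Inhibition of Kinase-Glo luciferase light generation was assessed at 10 uM ATP in pH 7.2 imidazole buffer, with luminescence measured after eight minutes at ambient temperature.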
Lamin A splicing – qHTS Assay for Modulators of Lamin A Splicing. HeLa LMNA splicing GFP/RFP minigene ratio, 48 h. Potency, µM (highest dose often 46.1 µM), inactives show top-dose ratio change, negative = inhibition, hits mostly inhibitors. 200,000 tested, 0.01% active. AID 1487, 2009; active = well fitted inhibition curve with a large enough effect in the signal ratio, with a control signal flat, not every such curve was filed as active; inconclusive = small, poorly fitted or top-dose-only effect, or effect the other way, or a change in a side signal; the % refers to the signal ratio
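Read-out is the ratio of GFP to DsRed2 object intensity, acquired by 488 nm laser-scanning cytometry on HeLa lamin A-EGFP minigene reporter cells. Compound incubation 48 hrs at 37 °C in Opti-MEM with 2% FBS; DMSO 0.5% final.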
* hit, by the source's call; u = inconclusive; x = not tested or not shown; [ ] = another dose, or the depositor's remark. Only some compounds are listed: those with a hit (about 9% of all), similar ones and a draw of the others. Unless noted, calls follow the shape of the dose curve; as a rule, active = well fitted inhibition curve with a large enough effect (not every such curve was filed as active); inconclusive = small, poorly fitted or top-dose-only effect, or another doubt; inactive = no such curve, though single readings can be large or run the other way. Unless noted, % is scaled to controls: 0 for no effect and ±100 for the full control effect; potency is read from the fitted curve at half-maximal effect.

SMILES	ALDH1A1 block	IMPase Li cell	HPGD inh	KinaseGlo FLuc	Lamin A splicing
COc1ccccc1CNC(=O)C1COc2ccccc2O1 (centres undefined)	4%	0%	16µM*	7%	-10%
Cc1cc2cc(CNS(=O)(=O)c3ccc4ccccc4c3)ccc2n1C	14µM*	-5%[38.3 µM]	-16%	-3%	-15%
C=CCN1C(=O)CN=C1Nc1cc(C)ccc1C	3.5µM*	6%[38.3 µM]	-5%	5%	10%
Clc1ccc(-c2nc(C3CCCCC3)no2)cc1	-6%	2%	x	-2%	20%[46 µM]
CCCCCCCC1=CC2=C(Cl)C(=O)C(C)(OC(C)=O)C(=O)C2=CO1 (centres undefined)	-1%	9%	-13%	-1%	x
COc1ccc(/C=C2/SC(=S)N(n3c(C)ccc3C)C2=O)cc1	6.3µM*	31%[38.3 µM]	-26%	6%	17%
CC(=O)c1cc(C(=O)Nc2ccc(C(=O)O)cc2)oc1C	4%	13%[38.3 µM]	-11%	-3%	-5%
CCOc1ccc(CCNC(=O)C(CC(C)C)N2Cc3ccccc3C2=O)cc1OCC (centres undefined)	x	x	x	x	3%[46 µM]
COc1ccc(CC(=O)Nc2ccc(-c3nnc(-c4ccccc4)o3)cc2)cc1OC	3.5µM*	13µM*	u	-2%	2%
COc1ccc(/C=C(\CC(=O)O)c2nc3ccccc3o2)cc1	-11%	5%	x	4%	-10%[46 µM]
CC(C)c1onc(C(=O)N2CCCCC2)c1[N+](=O)[O-]	u	1%	14µM*	3%	-15%
Cc1ccc(C)c(S(=O)(=O)N(C(=O)c2ccncc2)c2ccc(OC(=O)c3ccncc3)cc2)c1	2%	5%	x	1%	x
COc1ccccc1-c1nnc2sc(COc3ccc(Cl)cc3Cl)nn12	12%	-13%[38.3 µM]	1.3µM*	0%	u
O=C(O)CC(c1cccc2ccccc12)N1Cc2ccccc2C1=O (centres undefined)	5%	-2%	x	2%	x
CC(C)C(=O)Cc1ccc2ccccc2n1	0%[13.5 µM]	-4%	-3%	-1%[7.66 µM]	x
C/C(CC(=O)Nc1ccc(OCc2ccccc2)cc1)=N\NC(=O)C(=O)Nc1ccc(C)c(Cl)c1	14µM*	7%[38.3 µM]	-13%	-6%	14%
CCN1C(=O)S/C(=C/c2ccc(Sc3nc4ccccc4[nH]3)o2)C1=O	9%	11%	13µM*	-2%	u
COc1ccc(-c2cc(C(=O)Nc3c(C(=O)c4ccc(Cl)cc4)oc4ccccc34)no2)cc1	x	x	x	x	2%[46 µM]
Clc1ccccc1CSc1nnc(-c2cccnc2)n1Cc1ccco1	7.9µM*	13%[38.3 µM]	28µM*	-1%	u
CC(=Nc1ccc2c(c1)nc(CO)n2C)C1=C(O)CC(C)(C)CC1=O	u	14%[38.3 µM]	3.5µM*	-4%	1%
COc1ccc(C(=O)NNC(=O)c2cccc(F)c2)cc1	u	3%	x	-1%	-7%[46 µM]
O=C(Nc1cc(Cl)cc(Cl)c1)C(NCC1CCCO1)c1ccccc1 (centres undefined)	4.5µM*	x	x	x	-14%
O=C(CSc1nnnn1-c1cccc2c1CCCC2)N1CCCC1	14µM*	-2%	-24%	-4%	-7%
Clc1ccccc1-c1nc(/C=N/N2CCOCC2)c2ccccn12	40µM*	9%	x	-2%	-14%[46 µM]
Cc1cccc(NC(=O)CSc2nnc(NC(=O)Nc3ccccc3)s2)c1C	x	x	x	x	22%[46 µM]
SMILES	ALDH1A1 block	IMPase Li cell	HPGD inh	KinaseGlo FLuc	Lamin A splicing
CCOC(=O)c1c(S(=O)(=O)N2CCCC(C(=O)N(C)Cc3ccccc3)C2)c(C)n(C)c1C (centres undefined)	x	x	x	x	0%[46 µM]
CCCCOc1ccc(C(=O)N2CCN(CCc3ccccn3)CC2)cc1	x	x	x	x	-10%[46 µM]
CN(C)Cc1cc(C(C)(C)C)ccc1-c1ccc(C(C)(C)C)cc1CN(C)C	4%[13.5 µM]	-9%	-2%	-2%[7.66 µM]	x
COc1ccc2c(c1)C(=O)[C@@H](OC(=O)N[C@H]1CCCc3ccccc31)[C@H](c1ccc(OC)c(Br)c1)O2	13µM*	3%	-9%	-1%	x
Cn1cc(CNC(=O)C23CC4CC(CC(C4)C2)C3)cn1	5µM*	8%	-14%	-2%	-6%
O=C(O)[C@H]1C[C@@H](CP(=O)(O)O)CCN1	u	8%	-2%	-4%	x
Clc1cccc(-c2nc(-c3ccccn3)no2)c1	5%	4%[38.3 µM]	3%	u	1%
Cc1cc(O)c(C(C)C)cc1N=C1CSC(=O)N1	13µM*	5%[38.3 µM]	32µM*	-5%	-2%
S=c1[nH]nc([C@@H]2C[C@H]2c2ccccc2)n1-c1ccccc1	u	-8%	25µM*	0%	1%
CCOC(=O)C1CCN(C(=O)c2ccc(NC(=O)C3CCCO3)cc2)CC1 (centres undefined)	1%	4%	25µM*	0%	-11%
C=CCNC(=S)NNc1nc2c(c(=O)[nH]1)C1(CCCC1)Cc1ccccc1-2	3.5µM*	0%	u	3%	-9%
Cc1sc(NC(=S)Nc2ccc(F)cc2)c(C(N)=O)c1C	10µM*	1%	x	3%	11%[46 µM]
COc1cccc(C2CC(C(F)(F)F)n3ncc(C(=O)NCc4ccco4)c3N2)c1 (centres undefined)	-3%	28%[38.3 µM]	20µM*	1%	-7%
CC(=O)N(Cc1cc(=O)[nH]c2ccccc12)c1ccccc1	6%	40%[38.3 µM]	-7%	-3%	2%
Clc1ccccc1-c1nnc2sc(CCc3ccccc3)nn12	4µM*	11%	8.9µM*	-1%	u
CCOC(=O)N1CCC(N(C(=O)Nc2ccc(Cl)c(Cl)c2)C(C)CC)CC1 (centres undefined)	u	30%[38.3 µM]	20µM*	3%	u
COc1ccc(C(=O)COC(=O)Cn2nnc3ccccc32)cc1Br	-4%	1%[38.3 µM]	-14%	1%	21%
C[C@@H](CCc1ccc(O)cc1)NCCc1ccc(O)c(O)c1	-4%	9%	1%	-3%	-13%
CCOC(=O)c1c(N)sc(C)c1-c1ccccc1	u	19%	25µM*	-2%[39.9 µM]	x
CC(C)NC(=O)c1onc(CSc2ccc(C(C)C)cc2)c1C(=O)O	u	-3%[38.3 µM]	22µM*	6%	u
CN(CCc1ccccn1)C1CC(=O)N(c2ccc(Cl)cc2)C1=O (centres undefined)	25µM*	0%[38.3 µM]	-22%	-1%	8%
Cc1cccc(Oc2nc(-c3cccc([N+](=O)[O-])c3)nc3ccccc23)c1C	3%	-16%[38.3 µM]	-5%	-2%	0%
O=C(c1cc(C(F)(F)F)cc(C(F)(F)F)c1)N1CCC2(CC1)CN(c1ncccn1)C2	-6%	-1%	-17%	-2%	x
CC(C)NC(=O)c1onc(CSc2ccccc2F)c1C(=O)O	-14%	3%[38.3 µM]	-4%	2%	7%[0.0737 µM]
Fc1ccccc1CSc1nnc(-c2ccccc2)o1	-13%	31%[38.3 µM]	10µM*	-3%	12%
